In ChEMBL document CHEMBL4513216, “Probing the Open Global Health Chemical Diversity Library for Multistage-Active Starting Points for Next-Generation Antimalarials” (ACS Infect Dis, 2020):
About 8,600 (12%) of roughly 69,000 compounds showed an effect of 50% or more. This is one part of a sample in which strong results are shown more often than they occur.

System: Plasmodium berghei
Assay: Screen against P. berghei liver stage (PbLuc), transformed with Luciferase, at 10uM
Type: functional, HepG2
Settings: tested at 10 uM

Compound	INHIBITION [%]
O=C(Nc1cnccn1)[C@H]1COC[C@H]2CN(c3ncc(F)cn3)C[C@H]21	67.4
CC(=O)Nc1ncc(S(=O)(=O)N2CCOCC2)s1	21.7
COc1ncccc1NC(=O)N(Cc1ccc(C)o1)C1CC1	58.2
COc1ccc(S(=O)(=O)N2CCc3ccc(Cl)cc32)cc1C(=O)O	-54.6
Cn1nc(Cn2cccn2)c2c1CN(Cc1ccsc1)C2	-41.8
CC(=O)N1CCCCC[C@@H]2[C@@H]1[C@H](c1cccc(F)c1)CN2CCC(N)=O	32.95
CCOCc1nc(-c2ccc(F)cc2Cl)n(C2CCN(C)CC2)n1	8.51
Cc1ccc(CC(=O)N2CCC(Nc3ccc(C)nn3)CC2)cn1	1.78
CN(CCc1cccs1)C1CCCN(Cc2noc(C3CC3)n2)C1 (stereo not drawn)	51.8
O=C(c1cscn1)N1CCC2(CN(Cc3ccsc3)C2)C1	45.2
Cc1ccc(N2C[C@@H]3CN(C(=O)NC4CCCC4)C[C@]3(C(=O)O)C2)nn1	56.6
NC(=O)C1(CCCc2ccncc2)CCCN1 (stereo not drawn)	1.5
Fc1cccc(Cc2cncc(C3CCCN3C3CCOCC3)n2)c1 (stereo not drawn)	41.1
CCCN(CCC)Cc1nnsc1Cl	10.8
Cc1nc2c(c(NCC(c3cccnc3)N3CCOCC3)n1)CCNC2 (stereo not drawn)	18.2
Cc1cc(N(C)C)nc(C2COCCN2Cc2cc(C)on2)n1 (stereo not drawn)	44.8
O=C(CC1=CCCCC1)Nc1ncn(CC(=O)N2CCCCCC2)n1	-18.4
Cc1ncsc1CN1C[C@H](C(=O)N2CCCO2)[C@@H]2CCO[C@@H]2C1	25.1
CCCN1CCC(c2nc3ccc(-c4cccc(OC)c4)cn3n2)CC1	82.9
CN(C)c1ncccc1N(C)C(=O)Cn1cc(-c2ccccc2)nn1	-0.85
O=C(c1ccccc1F)N1C[C@@H]2COC[C@]2(COCc2cccnc2)C1	10
O=C1NC2(CCN(C(=O)CN3CCOCC3)CC2)Nc2ccc(Cl)cc21	23.75
Cc1nn(-c2ncccn2)c2c1C(c1cnn(C)c1)SCC(=O)N2 (stereo not drawn)	61
CN(C)CCN1Cc2ncn(C)c2C(COCC(=O)N(C)C)C1 (stereo not drawn)	50
CCC(O)CNc1ccc(-c2nc(CC(C)C)no2)cn1 (stereo not drawn)	1.79

Compound	INHIBITION [%]
Cc1nonc1OCCNC(=O)COc1ccc(F)cc1F	7.92
COc1c(C(=O)N2CCOCC2)cnc2c1c(C)nn2C	2.59
CC(C)=CCN1CCN(C(=O)c2cc(C(C)C)on2)[C@H]2CS(=O)(=O)C[C@H]21	17.7
CSc1ncc(C(=O)N2C[C@@H]3CC[C@H]2CN(c2ncccn2)C3)cn1	14
CN([C@@H]1CC[C@@H](N2CCOCC2)[C@@H]1O)S(=O)(=O)c1ccccc1	3
CC(C)CC(=O)N1CCC2(CC1)COCCN2Cc1ccc(F)cc1	56.7
CCn1cc2c(n1)C(COCC1CC1)CN(C(=O)c1ccco1)C2 (stereo not drawn)	-78.9
CCS(=O)(=O)N1CCN(C(C)(C)CO)CC1	11
CS(=O)(=O)CCC(=O)N(Cc1c(F)cccc1F)C1CCCC1	55
CN1CCN(CCO)C(=O)C12CCN(c1nccs1)CC2	23.1
Cc1cccc(C(=O)NCc2cccnc2N(C)C)n1	35.6
COC1CCN(c2ccc(F)cc2CN(C)CC(N)=O)CC1	-3.83
CC(NC(=O)CNS(C)(=O)=O)c1ccccc1Oc1ccccc1 (stereo not drawn)	37.1
CSC1(CNC(=O)NC(C)Cc2cccc(F)c2)CCOCC1 (stereo not drawn)	-12.5
CCCN1CCC(c2cc(CCOc3ccc(C(F)(F)F)cc3)[nH]n2)C1 (stereo not drawn)	58
Cc1ccc(-c2nc(CN3CCN(C(=O)C4CC4)CC3)cs2)o1	-34
CC(C)Oc1ccccc1C1CC(=O)Nc2nc(N3CCOCC3)sc21 (stereo not drawn)	-41.2
CNCC1CCC(c2cc(CN(C)C(=O)c3cnccn3)n(C)n2)CC1 (stereo not drawn)	25.8
O=C(c1ccnnc1)N1CCN(Cc2cccnc2)c2ncccc2C1	-39.9
NC(=O)NC1CCN(Cc2ccc(Br)c(F)c2)CC1	1.45
COCCC1(CO)CCCN(C(=O)c2cccnc2OC)C1 (stereo not drawn)	43.4
CN1CCC(Oc2ccc(NC(=O)c3cccc(Cl)c3)cc2)CC1	65.1
CC(C)NC(=O)NCc1nnc2n1C(C(=O)N(C)C)CC2 (stereo not drawn)	9.32
COCCC(C)NC(=O)N1CCC(n2ccc(C(F)(F)F)n2)CC1 (stereo not drawn)	15.7
COc1cc(C(=O)N2CCCC(c3cc(C)[nH]n3)C2)ccc1C (stereo not drawn)	24

Compound	INHIBITION [%]
O=C(c1ccco1)N1CC[C@@H]2O[C@H](COCC3CCOCC3)CC[C@@H]21	-4.99
COc1cccc(S(=O)(=O)NC(=O)CCC2CCCO2)c1 (stereo not drawn)	-9.76
O=C(c1cnco1)N1CCCC(Cc2nccs2)C1 (stereo not drawn)	26.9
COc1ccc(OC2CCN(C(=O)CCc3n[nH]c(C)n3)CC2)cc1	-4.23
Cc1occc1C(=O)N1CCC2(CCN(Cc3ccccn3)C2=O)C1 (stereo not drawn)	65.7
Nc1nc(CC(=O)N2CCCC(CCc3cccc(F)c3)C2)cc(=O)[nH]1 (stereo not drawn)	7.3
CC1CCN(c2cc(CCC3CCCN3)ncn2)CC1 (stereo not drawn)	34
CCc1n[nH]c(C2CN(Cc3nnc(C4CC4)n3C)CCO2)n1 (stereo not drawn)	-17.5
CN(Cc1cnn(C)c1)C(=O)Cn1c(CS(C)(=O)=O)nc2ccccc21	-7.11
Cc1cc(C)c2nc(CN3CCC(CN)CC3)cc(O)c2c1	34.9
CCCC(=O)NC1CCc2c(ccc(=O)n2Cc2csc(C)n2)C1 (stereo not drawn)	17.6
O=C(c1cccc(C2CCNC2)c1)N1CCC(c2ncc[nH]2)CC1 (stereo not drawn)	-6.61
Cc1ccc([C@H]2CN(CCO)C[C@@H]2NC(=O)CN2CCCCC2=O)o1	4.93
Fc1ccccc1Cc1noc(CN2CCC(C3CCCCC3)C2)n1 (stereo not drawn)	49.9
CCCN(CCC)S(=O)(=O)c1cc(NC(C)=O)ccc1C	71.2
Cc1cnc(N2CC[C@@H]3O[C@@H](COCc4ccccn4)CC[C@@H]32)nc1	41.6
CCOc1ccc(S(=O)(=O)C(C)C(=O)Nc2cc(C)no2)cc1 (stereo not drawn)	-11.9
COCCN1CCC(c2cncc(-c3ccccc3C)n2)CC1	46
O=C(CS(=O)(=O)Cc1csc(-c2ccc(F)cc2)n1)NCC1CC1	0.991
Cn1c(C(=O)N2CCC(C(N)=O)C2)c(Cl)c2ccccc21 (stereo not drawn)	-20.5
c1ccc2oc(CN3CCCC(Cn4cncn4)C3)nc2c1 (stereo not drawn)	16.34
CCOC(C)c1noc(CN2CCN(Cc3cccnc3)CC2)n1 (stereo not drawn)	34.4
Cc1cc(NC(=O)CN2CCCC2c2noc(C(C)C)n2)no1 (stereo not drawn)	50.3
